Assay results as given in PubChem BioAssay AID1259343 (VanderVen Lab, College of Veterinary Medicine, Cornell …, 2017).
Out of some 6,200 compounds screened, about 2,900 (47%) were called active. Rule as the data show it: active = inhibition above about 50%; inactive = the rest. The set was probably picked from earlier hits. This is one part of the list. Where a SMILES comes first, the peptide text is derived from it. [ ]: non-standard residue; d: D form. Orn = NCCC[CH](N)C(=O)O

Experiment: Mycobacterium tuberculosis growth inhibition, primary screen (AID 1259343)
Conditions: inhibition: at 10 µM, stronger effect = higher value; outcome: 10 uM
In the case of CC(C)CC(=O)NC(=S)NCc1ccccc1, the inhibition is reported as 52.5% (active).
With Cc1nn(-c2ccccc2)c2[nH]cc(C(=O)NCc3ccccc3)c(=O)c12 the inhibition was 51.6% (active).
For CC1CCN(S(=O)(=O)N2CCCC(c3cc4ccccc4[nH]3)C2)CC1 (stereo not given), the inhibition was 73.2% (active).
With Fc1ccc(C=Cc2ccc3ccccc3n2)cc1 the inhibition was 32.5% (inactive).
In the case of COc1ccc2oc(=Nc3cccc(C#N)c3)c(-c3nc4ccccc4[nH]3)cc2c1, the inhibition is reported as -9.36% (inactive).
With CSc1ncc(Cl)c(C(=O)C(C#N)c2nc3ccc(Br)cc3c(=O)[nH]2)n1 (stereo not given) the inhibition was 15.1% (inactive).
In the case of COCC(=O)Nc1nc2cc(C(F)(F)F)ccc2n1Cc1ccco1, the inhibition is reported as 62.6% (active).
In the case of CCOC(=O)Cc1csc(NC(=O)c2csc(-c3cc4ccccc4[nH]3)n2)n1, the inhibition is reported as 65.7% (active).
In the case of Cc1nc(-n2nc(-c3cccs3)cc2N)[nH]c(=O)c1C, the inhibition is reported as 92.4% (active).
In the case of C/C(Cl)=C\COc1cc(C)nc2ccc(Br)cc12, the inhibition is reported as 99.8% (active).
With O=C(Nc1ccc(Oc2ccccc2F)cc1)C1CCN(C2Cc3ccccc3C2)CC1 the inhibition was 91.6% (active).
For c1ccc(-c2ccc(C(c3ccccc3)n3ccnc3)cc2)cc1 (stereo not given), the inhibition was 79.7% (active).
With CSc1ccccc1NC(CNS(=O)(=O)c1ccccc1)c1ccccc1 (stereo not given) the inhibition was -10.3% (inactive).
For CC(C)(C)CC(C)(C)c1ccc(O)c(Cc2ccc(Cl)cc2Cl)c1, the inhibition was 72.6% (active).
With C=CCSc1nc(N)c(C#N)c(CC)c1C#N the inhibition was 58.6% (active).
In the case of C(=NNc1ccc2ccccc2n1)c1cccs1, the inhibition is reported as 39.2% (inactive).
With Cc1ccn2c(=O)nc(SCc3cccc(C(F)(F)F)c3)nc2c1 the inhibition was 2.92% (inactive).
For c1ccc(C2=NN(c3ccccc3)CC2)cc1, the inhibition was -38.3% (inactive).
With Brc1ccc(OCCOc2cccc(-n3cnnn3)c2)cc1 the inhibition was 69.1% (active).
In the case of CC(C)(C)c1csc(NC(=O)c2ccc(Cl)s2)n1, the inhibition is reported as -24% (inactive).
With O=[N+]([O-])c1ccc(N2CCN(Cc3c(F)cccc3Cl)CC2)cc1 the inhibition was 86.5% (active).
In the case of CCCCc1nnc(NC(=O)N2CCc3ccccc3C2)s1, the inhibition is reported as 33.5% (inactive).
For C=CCNC(=S)Nc1ccc(Cl)c(Cl)c1, the inhibition was 21.1% (inactive).
With CC(C)CCNc1nc(C(=O)OC(C)C(N)=O)cs1 (stereo not given) the inhibition was 20.4% (inactive).
For CC1(C)CC(C=Cc2cccs2)=Nc2ccccc2S1, the inhibition was -37.6% (inactive).
For COc1ccc(-c2noc(COc3cccc4c3OCCO4)n2)cc1, the inhibition was 51.6% (active).
For CN1CC(CNC(=O)OCc2ccccc2)CC2c3cccc4c3c(cn4C)CC21 (stereo not given), the inhibition was 96.7% (active).
In the case of COCc1ccc(CN2CCC(C(=O)Nc3ccc(Oc4ccccc4F)cc3)CC2)o1, the inhibition is reported as “inactive”.
For Fc1ccc(-c2[nH]ncc2CN2CCC(c3ccccc3F)C2)c(F)c1 (stereo not given), the inhibition was 84.8% (active).
For Cc1nnc2sc(-c3ccccc3NC(=S)NC(=O)c3cc4ccccc4o3)nn12, the inhibition was 57.4% (active).
For CC(C)c1ccc(-c2csc3ncn(-n4cccc4)c(=O)c23)cc1, the inhibition was 12.8% (inactive).
For CN(Sc1ccccc1[N+](=O)[O-])c1ccccc1, the inhibition was 30.9% (inactive).
With CC(C)CC1NC(=O)C(CCCN)NC(=O)C(C(C)C)NC(=O)C2CCCN2C(=O)C(Cc2ccccc2)NC(=O)C(CC(C)C)NC(=O)C(CCCN)NC(=O)C(C(C)C)NC(=O)C2CCCN2C(=O)C(Cc2ccccc2)NC1=O (stereo not given) (cyclo(FPV[Orn]LFPV[Orn]L); configuration not given here) the inhibition was 46.4% (inactive).
For Cc1ccc(C(C)NC(=O)Nc2ccc(C#N)c(Cl)c2)o1 (stereo not given), the inhibition was 89.3% (active).
With COc1ccccc1C=NNC(=O)c1cc(C23CC4CC(CC(C4)C2)C3)[nH]n1 the inhibition was 99.6% (active).
For COc1ccc(Nc2nc3c(C)cccn3c(=O)c2/C=N\Nc2ccccc2)cc1, the inhibition was 88.8% (active).
In the case of COc1ccc(OCCOc2ccccc2C#N)cc1, the inhibition is reported as 56.9% (active).
For C=CCNC(=S)NN=Cc1ccc2c(c1)OCCO2, the inhibition was 23.3% (inactive).
In the case of Cc1cccc(-c2ccc(NC(=O)C3CCN(C(=O)CCc4ccncc4)CC3)cc2)c1, the inhibition is reported as 85% (active).
In the case of CC(C)(C)c1cc2nc(C(=O)O)cc(-c3cccc(F)c3)n2n1, the inhibition is reported as 64.4% (active).
For O=C(NCCc1ccc(F)cc1)c1ccc(-c2cccc(Cl)c2)s1, the inhibition was 28.2% (inactive).
In the case of COc1ccc(CC(=O)Nc2cc(C)nn2-c2nc(C)c(C)c(=O)[nH]2)cc1, the inhibition is reported as -19.9% (inactive).
In the case of CN(Cc1ccc2nonc2c1)Cc1nc(-c2ccc3c(c2)OCO3)no1, the inhibition is reported as 13.7% (inactive).
In the case of O=C(Cc1c(F)cccc1Cl)Nc1nc2c(s1)CCCC2, the inhibition is reported as 95.5% (active).
In the case of Cc1cc(C)c(CN2CCC(CO)(CCOc3ccccc3)CC2)cc1C, the inhibition is reported as 17.3% (inactive).
With COC(=O)c1ccc(NS(=O)(=O)c2ccccc2Br)s1 the inhibition was 43.4% (inactive).
For O=C(c1c(-c2ccc(Br)cc2)c2ccccc2[nH]c1=O)C(F)(F)F, the inhibition was 18.7% (inactive).
For COc1cccc2c1OCCCN(Cc1nc(-c3ccc(C(F)(F)F)cc3)oc1C)C2, the inhibition was 23.4% (inactive).
With CN(C(=O)c1ccccc1)c1nnc(C23CC4CC(CC(C4)C2)C3)s1 the inhibition was 70% (active).
For COc1ccc(N2C(=O)C3N=NN(Cc4cccc(C)c4)C3C2=O)cc1Cl (stereo not given), the inhibition was 79.6% (active).
With CN(CCCCCCCCCCN(C)C(=O)Oc1cccc([N+](C)(C)C)c1)C(=O)Oc1cccc([N+](C)(C)C)c1 the inhibition was 49.3% (inactive).
For O=c1[nH]nc2nc(N3CCCCC3)nc(N3CCCCC3)n12, the inhibition was 18.9% (inactive).
With Cn1c(Sc2ncc(-c3ccc(F)cc3)[nH]2)c(C#N)c(=O)n(C)c1=O the inhibition was -14.4% (inactive).
In the case of Cn1ccc(C(=O)Nc2ccccc2N2CCc3sccc3C2)cc1=O, the inhibition is reported as 63.6% (active).
With CC1c2cccn2CCN1Cc1csc(Nc2ccccc2)n1 (stereo not given) the inhibition was 20.8% (inactive).
For Cc1nn(C)c(Cl)c1CNc1ccccc1, the inhibition was 5.19% (inactive).
In the case of Clc1ccc(C=NOCc2nnc(-c3ccccc3Br)o2)cc1Cl, the inhibition is reported as 50.2% (active).
With Cc1ccc(OCc2cn(-c3ccc(Cl)cc3)nn2)cn1 the inhibition was 24.1% (inactive).
In the case of Cc1cccc(N2CCC(=NC(N)=S)N2)c1, the inhibition is reported as 33.7% (inactive).
In the case of COc1ccc(CC2CCN(S(=O)(=O)c3ccc(C#N)cc3)CC2)cc1, the inhibition is reported as 52.4% (active).
For O=S(=O)(Nc1cc(Cl)ccc1Cl)c1ccc(Cl)cc1, the inhibition was 64.6% (active).
For COc1ccc(C(N)c2csc(Nc3ccc(C(F)(F)F)cn3)n2)cc1 (stereo not given), the inhibition was 86.2% (active).
For O=C1NC(=Nc2ccccc2Cl)S/C1=C\c1ccsc1, the inhibition was 59.3% (active).
In the case of COc1cccc(Nc2nc(C(N)COCc3ccccc3)cs2)n1 (stereo not given), the inhibition is reported as 64.3% (active).
In the case of Cc1cc(C)n(CC(O)COc2ccc(C(C)(C)C)cc2)n1 (stereo not given), the inhibition is reported as 44.2% (inactive).
For COCCn1c(=S)[nH]c2sc3c(c2c1=O)CCC(C)C3 (stereo not given), the inhibition was -21.7% (inactive).
In the case of O=C(Cc1cc(-c2cc3ccccc3o2)on1)NCc1ccc(F)cc1, the inhibition is reported as 22.7% (inactive).
With Clc1ccc(C2=CC(c3ccc4c(c3)OCO4)n3nc(-c4ccccc4)nc3N2)cc1 (stereo not given) the inhibition was -34.2% (inactive).
In the case of COc1cc(C)ccc1S(=O)(=O)NC(=O)C1(C)CCN1C(=O)Cc1ccc(Cl)cc1Cl (stereo not given), the inhibition is reported as 47.9% (inactive).
In the case of C=C(C)COc1ccc2c(=O)c(-c3ccccc3)c(C)oc2c1, the inhibition is reported as 51.9% (active).
With c1ccc2c(OCCCCCn3ccnc3)cccc2c1 the inhibition was 100% (active).
In the case of Clc1ccc(C2C=C(c3ccc(Br)cc3)Nc3nnnn32)cc1 (stereo not given), the inhibition is reported as -26.6% (inactive).
With CCn1cnnc1CN(C)c1ccc(-c2nc(-c3ccccc3F)no2)cn1 the inhibition was 7.76% (inactive).
With O=C(c1ccco1)N1CCC(CCc2ccc(-c3ccccc3)cc2)CC1 the inhibition was 81% (active).
With O=C(O)c1cc2c(ccc3cc(Br)ccc32)oc1=O the inhibition was 47.8% (inactive).
In the case of O=C(COCC(F)(F)F)Nc1ccc2c(c1)C(=O)CCC2, the inhibition is reported as 81.5% (active).
In the case of CN(C)c1ccc(C(=C2C=CC(=[N+](C)C)C=C2)c2ccc(N(C)C)cc2)cc1, the inhibition is reported as 59.1% (active).
For CCc1c(C)nc(-n2nc(C)cc2NC(=O)Cc2ccc([N+](=O)[O-])cc2)[nH]c1=O, the inhibition was 78.5% (active).
In the case of CC(C)CNc1nn2cc(C(C)(C)C)nc2s1, the inhibition is reported as 43.8% (inactive).
For COc1cc(C(C)=O)ccc1Oc1cnccn1, the inhibition was 3.02% (inactive).
With CCc1cc(=O)[nH]c(-n2nc(C)cc2NC(=O)Cc2ccc(OC)c(OC)c2)n1 the inhibition was 48% (inactive).
In the case of CCCc1nnc(-c2cc3ccccc3[nH]2)o1, the inhibition is reported as 38.4% (inactive).
For CCCCCOc1cc(C)ccc1S(=O)(=O)N1CCCC1, the inhibition was 41.6% (inactive).
In the case of COc1ccc(-c2ccc(NC(=O)c3cccnc3)c(C)c2)c(OC)c1OC, the inhibition is reported as 40.8% (inactive).
For N#Cc1ccc(NC(=O)Cc2cccc(C(F)(F)F)c2)cc1Cl, the inhibition was 8.71% (inactive).
For O=C(NCCc1ccc(Cl)s1)Nc1ccccn1, the inhibition was 35.1% (inactive).
In the case of CCCCCC(C)NC(=O)c1ccc([N+](=O)[O-])s1 (stereo not given), the inhibition is reported as -12.6% (inactive).
For O=C(NCCNc1ncc(C(F)(F)F)cc1Cl)C1Cc2ccccc2S1 (stereo not given), the inhibition was 46.4% (inactive).
With Fc1cccc(NCCc2ccc(-n3cccn3)cc2)n1 the inhibition was 67.5% (active).
In the case of c1ccc2oc(COc3ccc4c(C5CC5)noc4n3)cc2c1, the inhibition is reported as 81.1% (active).
With Fc1ccc(Br)cc1C1Nc2cccc3cccc(c23)N1 the inhibition was 14.4% (inactive).
With Cn1nnnc1SCc1nc(-c2cccc(C(F)(F)F)c2)no1 the inhibition was -6.38% (inactive).
In the case of O=C(NN=CC=Cc1ccccc1)c1cc(C23CC4CC(CC(C4)C2)C3)[nH]n1, the inhibition is reported as 11.1% (inactive).
In the case of COc1ccc(CN(Cc2ccco2)CC(O)COc2ccc(Cl)cc2)cc1 (stereo not given), the inhibition is reported as 6.76% (inactive).
With O=S(=O)(CCCOc1ccc2c(c1)OCO2)N1CCCCC1 the inhibition was 88.8% (active).
In the case of CCC(=O)N(Cc1ccco1)Cc1cc(NC(=O)c2ccccc2Cl)ccc1N(C)C1CCN(C)CC1, the inhibition is reported as 39.1% (inactive).
In the case of COC(=O)C(C)Sc1ncnc2c1nnn2-c1ccc(OC)cc1 (stereo not given), the inhibition is reported as 72.2% (active).
In the case of O=S(=O)(NCCCCOc1ccc(Cl)cc1)c1cccc(F)c1, the inhibition is reported as 88.5% (active).
In the case of CCN(Cc1ccccc1)C(=O)c1ccc(-c2ccccc2)nc1N1CCOCC1, the inhibition is reported as 20.4% (inactive).
In the case of Clc1cc(CNCC2COc3ccccc3O2)cc2c1OCCO2 (stereo not given), the inhibition is reported as 11.4% (inactive).
